Assay outcomes: PubChem BioAssay, National Center for Advancing Translational Sciences (NCATS)
D2 antagonist = D2 dopamine receptor (human) antagonism. inhibition, % at 10 µM. P14416. HEK293 TREx D2 cells, calcium flux, dopamine EC80. 340,000 tested, 2% active; in the data active = inhibition above about 30%; inactive = below that, where a call was filed; note: 0% is about no effect
Target sequence (P14416 whole entry, looked up): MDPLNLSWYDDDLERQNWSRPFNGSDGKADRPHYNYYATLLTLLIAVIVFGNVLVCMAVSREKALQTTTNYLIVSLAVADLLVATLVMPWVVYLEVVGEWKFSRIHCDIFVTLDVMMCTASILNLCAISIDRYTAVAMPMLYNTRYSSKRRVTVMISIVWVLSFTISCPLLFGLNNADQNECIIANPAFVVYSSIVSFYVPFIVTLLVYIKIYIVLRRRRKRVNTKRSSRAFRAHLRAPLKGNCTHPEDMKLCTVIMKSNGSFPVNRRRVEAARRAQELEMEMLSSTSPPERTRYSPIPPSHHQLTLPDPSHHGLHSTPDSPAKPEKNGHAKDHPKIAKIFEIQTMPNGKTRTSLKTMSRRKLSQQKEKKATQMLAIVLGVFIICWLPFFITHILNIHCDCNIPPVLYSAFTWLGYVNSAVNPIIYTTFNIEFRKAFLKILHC
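Read-out: kinetic calcium fluorescence (1 cycle/s) in inducible HEK293 T-REx D2 cells after an EC80 dopamine addition that followed 180 s compound preincubation. Loss of the dopamine response indicates antagonism.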
D2 ag-1 = activates the human D2 dopamine receptor; HEK293 T-REx D2 cells, calcium flux agonist mode; activation, % at 2 µM; 340,000 tested, 0.53% active; AID 485358;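 active = activation over 3 SD above normal in the single-dose calcium agonist read, cut at about 30% in these data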; note: 0% is about no effect
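Calcium-flux readout, 1 cycle/sec over 180 s following compound pin transfer, in inducible HEK293 Trex D2 cells (force-coupled); dopamine controls included. Positive calcium responses during this window marked compounds as potential agonists.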
D2 PAM-1 = positive allosteric modulators of human D2 dopamine receptor | P14416 | DiscoveRx D2 beta-arrestin cells, luminescence, 90 min; 100% = 57 uM dopamine signal | potentiation, % (no concentration beside the values) | 360,000 tested, 0.23% active; in the data active = potentiation above about 50%; inconclusive = mostly about 30% to 49%
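D2 cells co-treated with compound plus 50 nM dopamine (EC20) for 90 min at 37 deg C to detect potentiation. Beta-arrestin recruitment was read as enzyme-fragment luminescence after 1 h at ambient temperature. Full response was set by 57 uM dopamine.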
D2 ag-2 = agonists of human D2 dopamine receptor (beta-arrestin); activation, % (concentration not given with the values); AID 624465; 360,000 tested, 0.084% active; DiscoveRx PathHunter D2 beta-arrestin, luminescence, 90 min; 100% = 57 uM dopamine signal; in the data active = activation above about 40%; inconclusive = between about 15% and that limit
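DiscoveRx PathHunter D2 beta-arrestin cells (2,100/well) attached overnight, then compound-stimulated 90 min at 37 C in HBSS/10 mM HEPES/0.1% Tween-20 buffer; beta-galactosidase complementation read by luminescence after 1 h at ambient temperature. Dopamine 57 uM final (EC100) as control.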
D2 PAM-2 = positive allosteric modulators of human D2 dopamine receptor | P14416 | HEK293 T-REx D2, calcium flux, EC20 dopamine potentiation | potentiation, % at 10 µM | 340,000 tested, 0.34% active;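 active = potentiation over 3 SD above the plate norm, cut at about 30% in these data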; note: 0% is about no effect
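Cells plated with tetracycline inducer and held overnight at 30 C; calcium dye loaded 30–90 min at room temperature; baseline taken, compound added and read 180 s; EC20 dopamine then added and read 180 s.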
D3 arrestin ag = D3 receptor agonism confirmed, beta-arrestin readout. shares compounds with D2 ag-1. DiscoveRx D3 beta-arrestin cells, luminescence, 90 min. Potency, µM (doses to about 76.9 µM), without a hit: at the highest dose activation, hits mostly activators. 2,300 tested, 4% active. AID 720506;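 note: potency is the fitted concentration of half-maximal effect; 100% = dopamine control response; nearly all actives have a fitted effect of over 70% in size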
D2 ag-3 = D2 receptor agonism, beta-arrestin counterscreen; 2,300 tested, 5.9% active; Potency, µM (titrated, usually from 76.9 µM), inactives show top-dose activation, actives largely listed as activators; shares compounds with D2 ag-1; DiscoveRx PathHunter D2 beta-arrestin, luminescence, 90 min; response scale: percent relative to full dopamine signal; note: potency is the fitted concentration of half-maximal effect; % of control where 0% means no effect; nearly all actives have a fitted effect of over 70% in size
Numbers without * were called inactive; ? = inconclusive; · = not tested or not shown. In the library only some 2.4% were active in any assay of this set; here they are far more common. Unless noted, calls come from the whole dose curve; as a rule, active = well fitted activation curve with a large enough effect; inconclusive = small, poorly fitted or top-dose-only effect; inactive = flat fitted curve, though single readings scatter.

SMILES	D2 antagonist	D2 ag-1	D2 PAM-1	D2 ag-2	D2 PAM-2	D3 arrestin ag	D2 ag-3
COc1ccc(S(=O)(=O)N2CCCC2CNC(=O)C(=O)NC2CCCCCC2)cc1 (configuration not stated)	20	31*	19	4	-3	8%	?
COc1ccc(CCN(C)S(=O)(=O)c2ccc(Cl)nc2)cc1OC	3	3	-4	-2	4	·	·
COc1ccc(N2CC(NC(=O)c3ccco3)CC2=O)cc1OC (configuration not stated)	·	0	·	·	-8	·	·
COc1ccc(S(=O)(=O)N2CCC(N3CCN(c4ccccc4)CC3)CC2)cc1	61*	74*	·	·	-12	20%	?
Cc1ccc(NC(=O)c2cccc(S(=O)(=O)N(C)C3CCCCC3)c2)nc1	-13	3	-8	-3	-2	·	·
OCC1(Cc2cccc(C(F)(F)F)c2)CCN(Cc2cc3ccccc3o2)CC1	22	49*	12	51*	-17	?	40µM*
CC1CN(C(=O)c2ccc(NS(=O)(=O)c3cccc(Cl)c3)cc2)CC(C)O1 (configuration not stated)	-1	0	1	0	-4	1%	-3%
O=S(=O)(NCc1ccc(F)cc1)c1cc(Br)ccc1Br	4	-1	-3	-1	-15	-1%	-5%
Cc1cnc(C(=O)Nc2ccc(S(=O)(=O)N(C(C)C)C(C)C)cc2)cn1	27	0	-3	4	3	·	·
CC(C)NCC1CCc2cc(CO)c([N+](=O)[O-])cc2N1 (configuration not stated)	-1	42*	-32	-5	-22	-8%	-2%
CCOC(=O)C1(Cc2ccccc2C(F)(F)F)CCN(C2CCSC2)CC1 (configuration not stated)	50*	1	-14	-1	-24	·	·
Cc1cnc(CNC(=O)CC2C(=O)NCCN2Cc2cccc(F)c2F)cn1 (configuration not stated)	-11	1	-4	-6	-8	·	·
COc1ccc(N=C2NC(=O)S/C2=C\c2ccc(N(C)C)cc2)cc1	-15	14	-47	-5	-20	-25%	-13%
CCCn1c2ccccc2c2cnn(CC(=O)Nc3ccccc3OC)c(=O)c21	·	1	·	·	-8	·	·
COc1ccc(NC(=O)COC(=O)CNC(=O)c2cccs2)cc1Cl	8	-2	0	5	0	0%	2%
CCn1nnnc1SCC(=O)N1CCCCC1	-2	0	-1	-3	2	·	·
COc1ccc2nc(SCc3cccnc3)c(C#N)cc2c1	2	0	6	-2	-1	·	·
COCCn1nnnc1SCC(=O)c1ccc(F)cc1	39*	1	-19	-8	5	·	·
OC(CN1CCN(c2ccccc2)CC1)c1c[nH]c2ccccc12 (configuration not stated)	54*	30	-11	-1	-24	6%	8%
COc1cc2c(-c3ccc(C)cc3)nc3c(c(C)nn3-c3ccccc3)c2cc1OC	·	1	·	·	0	·	·
O=C(CN1CCN(c2ccccc2)CC1)c1ccc2cc[nH]c2c1	90*	84*	-14	-3	-24	20%	27%
Cc1ccc(S(=O)(=O)c2c(C)nn(-c3ccccc3)c2OC(=O)c2ccccc2F)cc1	·	1	·	·	-1	·	·
[N-]=C=C1C(=S)NC(=O)[C@H]([n+]2ccccc2)[C@H]1c1ccc(Cl)cc1	-9	1	-5	5	6	·	·
Cc1ccc(NC(=O)Cn2c(=O)n(CCc3ccccc3)c(=O)c3c4c(sc32)CCCC4)cc1C	·	0	·	·	-2	·	·
O=C(CSc1nc(=O)n(CCCN2CCOCC2)c2c1CCC2)Nc1cccc(F)c1	·	·	-6	-3	4	·	·
SMILES	D2 antagonist	D2 ag-1	D2 PAM-1	D2 ag-2	D2 PAM-2	D3 arrestin ag	D2 ag-3
O=C(CNC(=O)c1ccccc1)NCC(=O)OCC(=O)c1ccc(F)cc1	·	·	7	-7	·	-4%	-4%
Cc1ccc(CN2CCN(C(=O)c3ccco3)CC2)cc1	82*	66*	56*	70*	1	?	4.5µM*
CC1=Nc2ccccc2/C1=C/c1sc(=N)n(-c2nccs2)c1O	-12	10	-27	-3	-4	-16%	-10%
COc1ccc(OCc2cc(C(=O)NC3Cc4ccccc4C3)no2)c(Cl)c1	·	·	5	-1	3	2%	0%
Cc1ccccc1CC(=O)N1CCN(C(=O)c2ccco2)CC1	6	0	-10	-2	6	·	·
COc1ccc(C)cc1NC(=O)NC(C)c1ccc2c(c1)OCO2 (configuration not stated)	8	65*	-30	-3	-22	-5%	-6%
COc1ccc(S(=O)(=O)N2CCN(C(=O)c3oc4ccccc4c3C)CC2)cc1	-7	1	-4	-1	-6	·	·
Cc1ccc(N2CCN(CC(O)COc3cccc4ccccc34)CC2)cc1 (configuration not stated)	-29	-2	-50	9	-18	·	·
CC(=O)c1ccc(NC(=O)CSc2nccn2C2CCCC2)cc1	·	0	·	·	7	·	·
CCCCN1CCc2c(c3ccccc3n2Cc2ccccc2)C1	-5	1	-23	-1	-25	·	·
COc1ccc(/C=C2\SC(N)=NC2=O)cc1Br	-8	0	0	2	-2	·	·
O=C(CN1CCN(c2ccccn2)CC1)Nc1cc(F)ccc1F	22	50*	2	11	-18	15%	15%
CC(OC(=O)c1ccco1)C(=O)NC1CCCC1 (configuration not stated)	4	2	0	-3	-2	·	·
CN1OC[C@@H]2CN(S(=O)(=O)c3cccc(C(F)(F)F)c3)[C@H](c3ccc(N4CCCCC4)cc3)C[C@@H]21	·	·	2	-4	·	·	·
Cc1ccc(CNS(=O)(=O)c2cc(C(=O)Nc3cccc(C(F)(F)F)c3)ccc2F)cc1	·	0	·	·	10	·	·
